Compound activity from PubChem BioAssay.
In the library only some 1.3% were active in any assay of this set; here they are far more common.
BRCA1 expr act: qHTS Assay to Identify Small Molecule Activators of BRCA1 Expression; 1.1% of 380,000 active; Potency, µM (top dose mostly 46.1 µM), without a hit: at the highest dose activation, actives largely listed as activators; MCF7-BRCA1-FFLuc reporter, luminescence, 48 h; response scale: scaled: vehicle 0%, 10 µM genistein 100%; AID 624202, 2012; also: potency is read from the fitted curve at half-maximal effect; nearly all actives have a fitted effect of over 80% in size
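Activators of BRCA1 expression were detected as increased firefly luciferase luminescence in engineered MCF7 cells after 48 h compound incubation. Signals were scaled to genistein 10 microM as full activation.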
Mito fusion act: qHTS Assay for Small Molecule Inhibitors of Mitochondrial Division or Activators of Mitochondrial Fusion. 0.23% of 320,000 active. S. cerevisiae fusion-defective mutant growth rescue, CellTiterGlo 48 h. Potency, µM (top dose mostly 46.1 µM), for inactives: at the highest dose growth rescue (activation), actives largely listed as activators. AID 485298, 2010; also: potency is read from the fitted curve at half-maximal effect; % of control where 0% means no effect; nearly all actives have a fitted effect of over 45% in size
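Compounds are tested for their ability to restore growth of mitochondrial fusion-defective yeast strains at non-permissive 37C in YPEG medium over 48 hours. Viability is quantified by luciferase luminescence.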
IL2 activator: qHTS of IL-2 Activators; 0.065% of 360,000 active; activation, % (series mostly up to about 46 µM); IL-2 activation reporter assay, cell-based qHTS; stimulated with anti-CD3/CD4/CD28 beads; in transgenic mouse T cells; in the data active = activation above about 50%; inconclusive = mostly about 30% to 49%; also: 0% is about no effect
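Using fluorescent plate cytometry, EGFP and DsRed are detected in transgenic mouse T cells stimulated 18 h at 37 degrees C with antibody-coated beads after 60 min compound pretreatment.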
TCR activator: Activators of T cell receptors: qHTS campaign | primary human leukocytes, anti-CD3, IL-2 HTRF, 48 h | Potency, µM (doses to about 9.22 µM), inactives show at the highest dose activation of IL-2 secretion, usual class: activators | 330,000 tested, under 10 active; also: % of control where 0% means no effect
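48 hr co-incubation of compounds, a-CD3 beads and primary human leukocytes; IL-2 quantified homogeneously by HTRF with anti-IL-2 K and d2 conjugates.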
PTHR1 ag: qHTS for PTHR1 Agonists: Primary Screen | HEK293 GP2 PTHR1 cells, GloSensor cAMP luminescence, 1 h | 0.075% of 410,000 active | Parathyroid hormone/parathyroid hormone-related peptide receptor (Homo sapiens), Q03431 | Potency, µM (doses to about 115 µM), for inactives: top-dose activation, hits mostly activators; also: potency is read from the fitted curve at half-maximal effect; nearly all actives have a fitted effect of over 55% in size
Target sequence (Q03431 whole entry, looked up): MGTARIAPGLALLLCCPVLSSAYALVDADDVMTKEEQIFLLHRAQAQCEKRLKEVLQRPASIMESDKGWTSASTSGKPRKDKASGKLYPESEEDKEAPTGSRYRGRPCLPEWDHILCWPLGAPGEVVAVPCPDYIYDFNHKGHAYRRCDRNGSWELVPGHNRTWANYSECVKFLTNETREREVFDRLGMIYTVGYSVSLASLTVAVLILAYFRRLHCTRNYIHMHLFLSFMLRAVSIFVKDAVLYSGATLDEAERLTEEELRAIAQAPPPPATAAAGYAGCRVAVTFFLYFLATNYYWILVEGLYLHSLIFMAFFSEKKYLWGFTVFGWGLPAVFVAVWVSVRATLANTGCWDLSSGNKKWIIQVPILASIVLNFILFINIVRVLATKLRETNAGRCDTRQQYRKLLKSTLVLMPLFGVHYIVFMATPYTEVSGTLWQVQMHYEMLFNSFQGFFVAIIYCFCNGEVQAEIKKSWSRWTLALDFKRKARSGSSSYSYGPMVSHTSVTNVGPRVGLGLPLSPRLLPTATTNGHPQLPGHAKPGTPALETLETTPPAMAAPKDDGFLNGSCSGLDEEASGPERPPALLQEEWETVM
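HEK-293-derived GP2 cells expressing PTHR1 and a GloSensor cAMP reporter, 3,000/well, plated overnight, given luciferin plus IBMX (each 0.5 mM as added) for 1 h at 37 °C, then compound for 1 h at 37 °C. Luminescence was read after 15 min at room temperature.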
BCR signal inh: qHTS Assay to Find Inhibitors of Chronic Active B-Cell Receptor Signaling. ABC-DLBCL IkBa-CBG/CBR reporter, luminescence ratio, 4 h. Potency, µM (titrated, usually from 46.1 µM), for the others: top-dose activity change, negative = inhibition, most hits filed as inhibitors. 0.05% of 340,000 active. AID 493014, 2011; active = well fitted inhibition curve with a large enough effect in the signal ratio, with a control signal flat, not every such curve was filed as active; inconclusive = small, poorly fitted or top-dose-only effect, or effect the other way, or a change in a side signal; the % refers to the signal ratio;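 also: potency is read from the fitted curve at half-maximal effect; plate controls were basal doxycycline-induced cells for no effect and cells given 10 µM MG132 for full effect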
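Concentration-response series (up to 46 uM) were applied to TMD8 dual-reporter cells for 4 h at 37C with doxycycline. Green/red ratio, after filter-overlap correction, defined %Activity; red signal alone was normalised to basal cells and zero luminescence.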
* marks the source's active call; other numbers are inactive results; i = inactive; ? = inconclusive; . = not tested or not shown; ! = not confirmed by another sample; [ ] = dose if it differs, or a comment. Unless noted, calls follow the shape of the dose curve; as a rule, active = well fitted curve in the direction sought with a large enough effect; inconclusive = small, poorly fitted or top-dose-only effect, or another doubt; inactive = no such curve, though single readings can be large; an effect the other way counts as inactive or inconclusive.

SMILES | BRCA1 expr act | Mito fusion act | IL2 activator | TCR activator | PTHR1 ag | BCR signal inh
Cc1ccccc1-n1c(SCC(=O)Nc2ccccc2Cl)nc2n[nH]c(C)c2c1=N | -54.8% | 11.2µM* | -4.3 | 12.6% | -30.3% | ?
COc1cccc2cc(C(=O)N3CCCCC3C)c(=O)oc12 (stereo not drawn) | -18.8% | -1.3% | 0.4 | 2.6%[46.1 µM] | i | ?
Cc1ccc(N=Nc2c(N)n[nH]c2N)cc1 | 10µM* | -3.5% | 0.2 | -3.5% | -7.5% | 0.4%
CC1(c2ccc(Cl)cc2)NC(=O)N(CC(=O)Nc2cccnc2Cl)C1=O (stereo not drawn) | -14.8% | -7.2% | 1.9 | 3.3% | -2.1% | 0.0%
CCOC(=O)N/N=C\C=C\c1ccc2c(c1)OCO2 | 4.47µM* | 0.6% | -0.8 | -9.8% | -8.4% | ?
CN(C(=O)c1ccc2nc(N)sc2c1)c1ccccc1 | -28.8% | -1.3% | 0.5 | 4.0% | -1.2% | ?
O=C(NCCc1ccccn1)c1cc2ccccc2o1 | 10µM* | -3.1% | 0.8 | -2.2% | -3.0% | ?
CNC(=O)c1c(Cl)cnn1-c1ccc(C)cc1 | 6.31µM* | 4.8% | -0.1 | 2.5% | -16.0% | 3.1%
COc1ccc(N=c2nc(-c3ccccc3)n(-c3ccc(C)cc3)s2)cc1 | -59.6% | . | . | . | . | .
CCOCCn1c(COc2ccc(C)cc2)nc2ccccc21 | ? | ? | -0.4 | 2.2%[46.1 µM] | i | 0.3%
COc1cccc2cc(CC(=O)c3ccc(C)cc3C)c(=O)oc12 | 11.2µM* | 5.5% | -4.1 | -0.8% | -21.3% | ?
COc1ccc(NC(=O)c2ccc3c(c2)N(C)CCS3)cc1 | 10µM* | -0.3% | -2.6 | -27.6% | -92.4% | ?
CC(C)(C)/C(O)=C/c1nc2ccccc2oc1=O | -21.4% | 14.5% | -1.6 | 0.3% | -22.6% | -0.8%
O=C1NC(=O)/C(=C/c2ccc(-c3ccc(F)cc3O)o2)S1 | . | 4.61µM* | . | . | . | .
Brc1ccccc1C1CC(c2ccccc2)=Nc2ccccc2N1 (stereo not drawn) | 24.1% | 8.7% | -3.7 | -1.5%[46.1 µM] | -10.1% | ?
Cc1c(CCNC=O)cc(C)c2c3c(oc12)CCCC3 | 10µM* | . | -0.4 | -1.4% | -9.9% | .
CCOc1ccc(-c2ccc(SCC(=O)N3CCN(c4ccccc4)CC3)nn2)cc1 | . | -5.0% | . | -10.8%[46.1 µM] | . | -3.9%
C(=N\NC1=Nc2cccc3cccc1c23)/c1ccccc1 | -16.2% | -0.7% | 267.9* | 4.1%[46.1 µM] | -22.9% | ?
CN1C(C(=O)Nc2ccccn2)=C(O)c2ccccc2S1(=O)=O | -4.7% | 16.4µM*! | 0.8 | 0.2% | 4.1% | ?
Cc1ccc(S(=O)(=O)N2CCN(c3nc(-n4ccnn4)nc4ccccc34)CC2)cc1 | -10.2% | . | . | . | . | .
COc1ccc(CN(C)CC(=O)Nc2cc3oc4ccccc4c3cc2OC)c(OC)c1 | -55.6% | ? | 3.0 | -4.2%[46.1 µM] | -62.1% | 4.0%
CCNc1nc(NC(C)C)nc(Oc2ccc(=O)n(C)n2)n1 | 13.8% | -2.3% | 2.2 | 1.7% | -50.7% | 10.5%
Cc1nnc(NC(=O)c2ccc3c(c2)NC(=O)CS3)s1 | -1.4% | -0.9% | 0.2 | 0.9% | i | 3.1%
CC(=O)N1CCCc2cc(S(=O)(=O)N3CCN(c4ccccc4F)CC3)ccc21 | . | . | . | . | -23.9% | .
N#Cc1ccc(C=NN2CCCCCC2)cc1 | 6.31µM* | . | -0.7 | -3.2% | i | .
SMILES | BRCA1 expr act | Mito fusion act | IL2 activator | TCR activator | PTHR1 ag | BCR signal inh
Clc1ccc(C[n+]2csc3ccccc32)cc1 | -42.3% | 11.2µM* | -0.8 | 5.0%[46.1 µM] | i | -7.6%
Cc1nn(-c2ccc(N3CCCCC3)nn2)c(C)c1CCC(=O)Nc1ccc(F)c(F)c1 | 2.24µM* | 0.5% | -1.1 | 11.7% | -76.0% | ?
COc1ccc(C(=O)N2CCn3c2nc2ccccc23)cc1 | 12.6µM* | 14.5% | -1.1 | 0.7% | -17.7% | 3.0%
C[S+](C)CC(=O)c1ccc2ccccc2c1 | -1.8% | . | . | . | . | .
CCN1CCN(c2ncnc3sc(C)c(-c4ccccc4)c23)CC1 | -12.8% | -5.5% | 0.5 | 1.7% | i | 3.3%
Nc1nc(CSc2ncccn2)nc(Nc2ccccc2)n1 | 3.98µM* | -1.2% | -1.4 | . | i | 24.3%
CCOC(=O)c1c(-c2ccccc2)csc1NC(=O)CCN1CCOCC1 | -42.1% | 11.2µM* | -0.3 | -9.2%[46.1 µM] | i | ?
Cc1cnccc1/C=C/c1ccc(N)cc1 | 41.2% | . | . | . | . | .
CCN(CC)C(=O)Cn1cc(S(=O)(=O)CC(=O)Nc2ccc3c(c2)OCCO3)c2ccccc21 | 11.2µM* | -6.9% | 1.4 | 6.5% | -22.4% | ?
CN1/C(=C\C(=O)Nc2ccc(Br)cc2)C(C)(C)c2ccccc21 | -16.3% | -15.0% | -3.9 | 1.4%[46.1 µM] | i | ?
C[C@@H]1CN([C@@H](C)CO)C(=O)c2cc(Br)cnc2O[C@H]1CN(C)C(=O)c1ccccc1F | 19.9% | . | -3.2 | . | i | .
COc1ccc(O)c(C(=O)CC(=O)c2ccccc2)c1 | . | 2.2% | . | . | . | 4.2%
CC(C)OC(=O)c1c(NC(=O)c2cc3nc(-c4ccccc4)cc(C(F)(F)F)n3n2)sc2c1CCCC2 | . | . | . | . | ? | 4.8%
Cc1ccc2nc(CS)[nH]c2c1 | 0.0% | . | . | . | . | .
O=C(COc1ccccc1[N+](=O)[O-])Nc1ccc2c(c1)OCO2 | 10µM* | 5.1% | -1.1 | 7.1% | -79.1% | 4.0%
CC(=O)C1=C(O)C(=O)N(Cc2cccnc2)C1c1ccc(C(C)C)cc1 (stereo not drawn) | -0.5% | 4.47µM* | 2.2 | -1.6% | i | -0.4%
CCCCCn1cnnc1SCC(=O)c1c(N)n(C2CC2)c(=O)[nH]c1=O | -3.0% | -4.2% | -2.0 | 5.4% | i | -5.2%
CCOC(=O)C1=C(C)N(C[C@@H]2CC[C@@H](Cc3ccc4cc(OC)ccc4c3)O2)C(=O)NC1c1ccc(OC)cc1 (stereo partly drawn) | -19.6% | . | 0.2 | 3.4%[46.1 µM] | -59.0% | -12.5%
